We go through 65 compounds from PubChem BioAssay AID624417 (National Center for Advancing Translational Sciences (NCATS), 2012).

Screen size: about 410,000 compounds; about 6,400 (1.6%) were called active. About 20% were inconclusive and are not listed. What follows is part of a selection rich in actives, with near analogues and random picks from the rest. Values without a mark were called inactive. Calls come from the whole dose curve; as a rule, active = well fitted inhibition curve with a large enough effect; inconclusive = small, poorly fitted or top-dose-only effect; inactive = no such curve, though single readings can be large or run the other way.
% is set by controls: 0 for no effect and ±100 for the full control effect; potency is the fitted concentration of half-maximal effect.

Chain of Glucagon-like peptide 1 receptor (Homo sapiens) (P43220 whole entry, looked up): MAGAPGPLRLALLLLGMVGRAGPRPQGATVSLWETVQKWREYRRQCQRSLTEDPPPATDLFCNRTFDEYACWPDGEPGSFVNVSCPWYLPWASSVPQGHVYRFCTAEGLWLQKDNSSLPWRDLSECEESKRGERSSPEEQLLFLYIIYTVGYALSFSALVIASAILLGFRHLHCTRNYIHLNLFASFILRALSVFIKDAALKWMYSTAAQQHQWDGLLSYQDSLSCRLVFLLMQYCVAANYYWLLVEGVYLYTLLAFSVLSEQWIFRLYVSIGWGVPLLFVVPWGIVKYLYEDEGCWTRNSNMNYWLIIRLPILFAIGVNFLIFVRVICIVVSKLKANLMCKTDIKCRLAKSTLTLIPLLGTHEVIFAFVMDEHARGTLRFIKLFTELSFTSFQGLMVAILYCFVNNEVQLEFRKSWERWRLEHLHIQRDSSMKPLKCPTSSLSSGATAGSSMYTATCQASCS

This assay concerns the target Glucagon-like peptide 1 receptor (Homo sapiens) (UniProt P43220). Briefly: qHTS of GLP-1 Receptor Inverse Agonists (Inhibition Mode). Note: nearly all actives have a fitted effect of over 55% in size. The following applies: HEK293 GLP-1R CRE-luciferase, luminescence, 24 h, GLP-1R form is constitutively active; series mostly up to 38.3 µM; activity change, negative = inhibition: at the top concentration. An excerpt: The overall goal of this project was to develop a novel assay for discovering small molecule ligands for class B1 G protein-coupled receptors (GPCRs). Very few agonists (or inverse agonists in inhibition mode) with generally weak activity for this entire group of physiologically important receptors are known to date. To establish proof-of-principle that this critical bottleneck can be overcome with a suitable screening approach, our studies focused on the class B1 receptor for glucagon-like peptide-1 (GLP-1R), a potential therapeutic target for diabetes and neurodegenerative disease. The assay was developed using a cell-based functional readout. Toward this goal, stably transfected HEK293 cell clones were established that co-express (i) a cAMP-responsive luciferase reporter gene, and (ii) constitutively active GLP-1R that upon ligand interaction inhibit (inverse agonists) the luciferase activity. In addition, two control cell lines were developed: (i) one that express only the cAMP-responsive reporter gene to enable initial exclusion of GLP-1R independent effects of candidate probes; and (ii) one with the reported gene cloned with another constitutively active orphan receptor GPR119 to enable exclusion of GLP-1R independent inhibitor effects of candidate inverse agonists. To that end, this assay was optimized for 1536-well format and screened against the MLSMR. […] NIH Molecular Libraries Probe Production Network [MLPCN] NIH Chemical Genomics Center [NCGC] Grant: NS064851 PI Name: Martin Beinborn, Tufts Medical Center
Six ul of cell suspension (200 cells/uL in DMEM + 10% Nu serum + 1% pen-strep) is dispensed in a white solid 1536-well plate. The plates are incubated for 12 hours at 37 deg C at 5% CO2 followed by addition of 23 nL compounds. After 24 hr incubation at 37 deg C and 5% CO2, 3 uL of luciferase assay detection reagent is added. A luminescence read is obtained on the PerkinElmer Viewlux after 12 min incubation at room temperature.
As for `CC1CN(c2nc(Nc3ccccc3)nc(N)c2[N+](=O)[O-])CC(C)O1` (stereo not given), the “activity change, negative = inhibition” value is 11.6%.

For `CCc1cccc(CC)c1N1C(=O)CC(Sc2ccccc2N)C1=O` (stereo not given), the “activity change, negative = inhibition” value is -11.6%.

`Nc1nc2ncccn2c1-c1ccccc1`: the “activity change, negative = inhibition” value was -1.5%.

Take `O=C1[C@H]2[C@@H](c3ccc(C(F)(F)F)cc3)N[C@]3(CCCN(Cc4ccc(Br)cc4)C3=O)[C@H]2C(=O)N1Cc1ccccc1`: the Potency is 2.82 µM (active).

As to `O=C(Nc1ccccc1N1CCCC1)c1ccc2ccccc2c1`, the “activity change, negative = inhibition” value was 4.76%.

In the case of `COc1ccc(CNC(=O)COC(=O)c2c(C)nn(-c3ccccc3)c2C)cc1OC`, the “activity change, negative = inhibition” value is -0.123%.

Regarding `CCCCNC(=S)N/N=C1\CCCCc2ccccc21`, the Potency is 11.2 µM (active).

On to `CCN(CC(=O)Nc1ccc(NC(C)=O)cc1)C(=O)C1CC(=O)N(c2ccc3c(c2)OCCO3)C1` (stereo not given), for which the “activity change, negative = inhibition” value was 12.8%.

Consider `CCOC(=O)N1CCN(Cc2nc(Cc3cccc(C(F)(F)F)c3)no2)CC1`, for which the “activity change, negative = inhibition” value is -5.14%.

Turning to `CCOc1ccc(OCC)c(NC(=O)CN(C)S(=O)(=O)c2cccc3nsnc23)c1`, the Potency was 6.31 µM (active).

For the compound `Cc1cc(Br)ccc1NC(=O)CCCOc1cc(=O)n(C)c2ccccc12`, the “activity change, negative = inhibition” value is 7.24%.

For `CCOC(=O)CSc1nc(N2CCOCC2)c2c(c1C#N)CC(C(C)C)OC2` (stereo not given), the Potency was 2.24 µM (active).

Turning to `CCCCN(CC)CCCNC(=O)CS(=O)(=O)Cc1nc(-c2cccc(OC)c2)oc1C`, the “activity change, negative = inhibition” value is 0%.

With `Cc1cc(Cl)ccc1OCC(=O)N(Cc1ccc(N(C)C)cc1)C1CCS(=O)(=O)C1` (stereo not given), the “activity change, negative = inhibition” value was -15.3%.

As for `O=C(Cc1cccs1)N/N=C/c1ccc(OCc2ccccc2)cc1`, the “activity change, negative = inhibition” value is -1.37%.

Turning to `O=C(O)c1ccccc1C(=O)Nc1nc(-c2ccccc2)cs1`, the “activity change, negative = inhibition” value is 14.7%.

With `Cc1nc2ccccc2c(=O)n1NC(=O)c1ccccc1`, the “activity change, negative = inhibition” value was -2.48%.

For `CC(C)CC1C(=O)N(Cc2cn(Cc3ccco3)nn2)CCS(=O)(=O)N1Cc1ccc(-c2ccc(Cl)c(Cl)c2)cc1` (stereo not given), the Potency was 10 µM (active).

Take `CCN(CC)S(=O)(=O)c1ccc(N2CCCC2)c(NS(=O)(=O)c2cccs2)c1`: the “activity change, negative = inhibition” value is -8.52%.

Take `CCCCCN(C(=O)NC(=O)Nc1ccccc1OC)S(C)(=O)=O`: the “activity change, negative = inhibition” value was -1.5%.

As to `CC(=O)Nc1cccc(-c2cc3nc(NCc4cccnc4)n(C)c(=O)c3s2)c1`, the “activity change, negative = inhibition” value was 24.8%.

As for `CC1(C(=O)NS(=O)(=O)c2ccccc2)CCN1C(=O)c1ccccc1` (stereo not given), the “activity change, negative = inhibition” value is 22.7%.

Consider `Cc1cccn2c(=O)c3cc(C(=O)NCC4CCCO4)c(=N)n(Cc4ccc(F)cc4)c3nc12` (stereo not given), for which the “activity change, negative = inhibition” value was 85.4%.

For `O=[N+]([O-])c1ccc(N2CCN(CC(O)COc3ccccc3)CC2)cc1` (stereo not given), the “activity change, negative = inhibition” value is -33.7%.

On to `C/C(=N/NC(=S)Nc1ccccc1)c1ccc2c(c1)OCO2`, for which the Potency was 3.16 µM (active).

As to `COc1ccc(C(=O)Nc2sc(C)c(C)c2CN2CCOCC2)cc1`, the “activity change, negative = inhibition” value is 6.13%.

Take `Cc1cc(Cl)ccc1OCCCC(=O)NCc1ccncc1`: the “activity change, negative = inhibition” value was 8.81%.

Regarding `Cc1ccc(Nc2c(-c3ccc(Cl)cc3)nc3sccn23)c(C)c1`, the Potency was 14.1 µM (active).

For `CCCC(=O)N1CCC1(C)C(=O)Nc1ccc(-n2cncn2)cc1` (stereo not given), the “activity change, negative = inhibition” value is 14.1%.

Regarding `O=C(CN1CCN(Cc2ccc(Cl)cc2)C1=O)NCc1ccc(F)cc1`, the “activity change, negative = inhibition” value is -5.81%.

Take `CC1CCc2sc(C(=O)NCC(c3ccco3)N3CCCCC3)cc2C1` (stereo not given): the Potency is 8.91 µM (active).

Take `CCN1CCN(c2ncc3c(n2)CC(c2ccccc2O)CC3=O)CC1` (stereo not given): the Potency is 10 µM (active).

As to `Cc1cccnc1NC(=O)c1cccc(S(=O)(=O)N2CCN(c3ccc(F)cc3)CC2)c1`, the “activity change, negative = inhibition” value was -19.3%.

On to `O=C1c2ccccc2C(=O)C1c1ccccc1F`, for which the “activity change, negative = inhibition” value was 12.5%.

For `O=C1CCNCCN1[C@H](CO)Cc1ccccc1`, the “activity change, negative = inhibition” value was 11.1%.

With `Cc1ccc(NS(=O)(=O)c2ccc(C)c(NC(=O)COc3ccc4ccccc4c3)c2)c(C)c1`, the Potency was 5.01 µM (active).

On to `COc1cc2c(cc1OC)C(C(C)C)=NC(C)(C)C2`, for which the “activity change, negative = inhibition” value is 41.3%.

Consider `Cc1ccc(NC(=O)COC(=O)C2CC2)cc1S(=O)(=O)N1CCOCC1`, for which the “activity change, negative = inhibition” value is -1.9%.

Turning to `Cc1nc(NC(=O)c2ccc3c(c2)OCCO3)ccc1Br`, the “activity change, negative = inhibition” value is -8.07%.

On to `CC(=O)c1ccc(Nc2nc(C(N)c3ccccc3)cs2)cc1` (stereo not given), for which the “activity change, negative = inhibition” value is 20%.

Take `COc1ccc(NC(=O)C2Cc3c(-c4cccc(NC(C)=O)c4)ccnc3O2)cc1OC` (stereo not given): the “activity change, negative = inhibition” value was -39%.

For `CCN(CC)S(=O)(=O)c1ccc(Cl)c(C(=O)NCCN2CCOCC2)c1`, the “activity change, negative = inhibition” value is 12.5%.

In the case of `C=CCn1c2c(c3ccccc31)CCC2`, the “activity change, negative = inhibition” value is -1.11%.

As to `CCc1ccccc1NC(=O)/C(=C/c1ccccc1)c1ccccc1`, the Potency is 11.2 µM (active).

On to `CC(=O)Nc1cc(-c2ccc(N3CCN(C)CC3)cc2)cn2c(-c3cccc(C(=O)N(C)C)c3)cnc12`, for which the “activity change, negative = inhibition” value is 14.6%.

On to `CC(=O)C[C@@H]1OC[C@H](C)N1S(=O)(=O)c1ccc(C)cc1`, for which the “activity change, negative = inhibition” value is 0.373%.

With `COc1cccc(CN(C)C(=O)CC[C@H]2O[C@@H](n3cnc4c(NC(=O)c5ccccc5)ncnc43)[C@H](O)[C@@H]2O)c1`, the “activity change, negative = inhibition” value is 23.6%.

For `O=C(Nc1cccc(C(=O)O)c1)/C(=C\c1ccccc1)NC(=O)c1ccc(Br)o1`, the “activity change, negative = inhibition” value is 0.998%.

`C[C@H]1Cn2cnc(C(=O)N[C@@H](Cc3c[nH]c4ccccc34)C(=O)OC(C)(C)C)c2C(=O)N1`: the “activity change, negative = inhibition” value was 6.39%.

For `OC(COc1ccc(Br)cc1)CN1CCCC1` (stereo not given), the “activity change, negative = inhibition” value was -28.2%.

For the compound `O=c1[nH]n(-c2ccc([N+](=O)[O-])cc2)c(=O)c2ccccc12`, the Potency was 5.01 µM (active).

For `COc1ccc2[nH]c(=O)c(CN(Cc3cccnc3)S(=O)(=O)c3ccccc3F)cc2c1`, the Potency was 5.01 µM (active).

In the case of `CNC(=O)C[C@H]1C(=O)N(Cc2ccccc2)C[C@@H]1CSC`, the “activity change, negative = inhibition” value was 3.07%.

Take `COc1cnn(-c2ccc([N+](=O)[O-])cc2)c(=O)c1Cl`: the “activity change, negative = inhibition” value was 16%.

On to `COc1ccc([C@H]2C[C@@H](n3cc(COC(=O)c4ccccc4)nn3)[C@H](O)CN2C(=O)c2cccs2)cc1`, for which the “activity change, negative = inhibition” value is -28.9%.

For the compound `Fc1ccc(-c2ccc(CNCc3ccccn3)o2)cc1Cl`, the “activity change, negative = inhibition” value was -18.3%.

Turning to `Cc1ccc(S(=O)(=O)N[C@H](CO)C(C)C)cc1`, the “activity change, negative = inhibition” value is 16.6%.

`NC(=S)N/N=C/c1coc2cc(Cl)ccc2c1=O`: the “activity change, negative = inhibition” value was 8.08%.

For the compound `CCc1cc(C(=O)N(CC)CC(=O)Nc2c(F)cccc2F)sc1C`, the “activity change, negative = inhibition” value was -4.68%.

For the compound `CC1=C(C(=O)N(C)C)CC(CC(=O)NCCc2ccccn2)C(=O)N1CCC1=CCCCC1` (stereo not given), the “activity change, negative = inhibition” value is 20.9%.

On to `COc1ccc(N(CC(=O)Nc2ccc(F)c(F)c2)S(=O)(=O)c2c(C)[nH]c(=O)[nH]c2=O)cc1`, for which the “activity change, negative = inhibition” value is 6.71%.

In the case of `c1ccc(-c2ccc(OCCN3CCOCC3)cc2)cc1`, the “activity change, negative = inhibition” value is -16.9%.

On to `OCCN1CCN(c2nnc(-c3ccccc3)c3ccccc23)CC1`, for which the “activity change, negative = inhibition” value is -8.64%.

For the compound `CC(C)N(C(=O)[C@H]1C[C@H](CC(=O)NC(C)(C)C)C(=O)N2CCc3c([nH]c4ccc(Cl)cc34)[C@]12C)C(C)C`, the Potency is 11.2 µM (active).

On to `O=C(NC(Nc1nc2ccc([N+](=O)[O-])cc2s1)(C(F)(F)F)C(F)(F)F)c1ccccc1`, for which the “activity change, negative = inhibition” value is -3.99%.
